Assay results published in the supplement of paper PMC8371130.
Where a name gives a salt, the structure may show the parent alone.

Tested on: HL-1
Assay: relative cell viability (CellTiter-Glo) vs DMSO control (% of DMSO control); higher = more viable cells
Summary of the method: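 Plating of HL-1 mouse atrial cardiomyocytes at 1000 cells per well in 384-well plates was done together with compounds at 40, 200, 1000 or 5000 nM in 0.01% DMSO. A day later the cells faced 48 h of 1% O2 and then 24 h of reoxygenation, or matching normoxia. Viability was measured via CellTiter-Glo luminescence and set relative to vehicle-treated control cells.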

[1] = oxygen condition: hypoxia 48 h (1% O2) + reoxygenation 24 h, 40 nM
[2] = oxygen condition: hypoxia 48 h (1% O2) + reoxygenation 24 h, 200 nM
[3] = oxygen condition: hypoxia 48 h (1% O2) + reoxygenation 24 h, 1000 nM
[4] = oxygen condition: hypoxia 48 h (1% O2) + reoxygenation 24 h, 5000 nM
[5] = oxygen condition: normoxia 72 h, 40 nM
[6] = oxygen condition: normoxia 72 h, 200 nM
[7] = oxygen condition: normoxia 72 h, 1000 nM
[8] = oxygen condition: normoxia 72 h, 5000 nM

COc1ccc2cc1Oc1ccc(cc1)C[C@H]1c3c(cc4c(c3Oc3cc5c(cc3OC)CCN(C)[C@@H]5C2)OCO4)CCN1C [Cepharanthine]
relative cell viability [1]: 98.8
relative cell viability [2]: 91.7
relative cell viability [3]: 87
relative cell viability [4]: 49.8
relative cell viability [5]: 99.4
relative cell viability [6]: 86.8
relative cell viability [7]: 87.5
relative cell viability [8]: 11.3

CC(C)OC(=O)C(C(=O)OC(C)C)=C1SC=CS1 [Malotilate]
relative cell viability [1]: 89.7
relative cell viability [2]: 105
relative cell viability [3]: 115
relative cell viability [4]: 109
relative cell viability [5]: 102
relative cell viability [6]: 104
relative cell viability [7]: 111
relative cell viability [8]: 109

Nc1[nH]cnc2ncnc1-2 [Adenine sulfate]
relative cell viability [1]: 101
relative cell viability [2]: 101
relative cell viability [3]: 105
relative cell viability [4]: 111
relative cell viability [5]: 113
relative cell viability [6]: 105
relative cell viability [7]: 110
relative cell viability [8]: 113

CCC(=O)O[C@@H](O[P@](=O)(CCCCc1ccccc1)CC(=O)N1C[C@H](C2CCCCC2)C[C@H]1C(=O)O)C(C)C [Fosinopril sodium]
relative cell viability [1]: 106
relative cell viability [2]: 99.9
relative cell viability [3]: 101
relative cell viability [4]: 108
relative cell viability [5]: 101
relative cell viability [6]: 103
relative cell viability [7]: 106
relative cell viability [8]: 111

CCN(CC)C(=S)SSC(=S)N(CC)CC [Disulfiram]
relative cell viability [1]: 12.3
relative cell viability [2]: 8.25
relative cell viability [3]: 4.82
relative cell viability [4]: 4.57
relative cell viability [5]: 19.2
relative cell viability [6]: 11.5
relative cell viability [7]: 6.89
relative cell viability [8]: 3.79

CNCCC(Oc1ccc(C(F)(F)F)cc1)c1ccccc1 (stereo unspecified) [Fluoxetine  HCl]
relative cell viability [1]: 103
relative cell viability [2]: 109
relative cell viability [3]: 114
relative cell viability [4]: 110
relative cell viability [5]: 104
relative cell viability [6]: 114
relative cell viability [7]: 106
relative cell viability [8]: 114

CCCCOc1ccc(OCCCN2CCOCC2)cc1 [Pramoxine HCl]
relative cell viability [1]: 106
relative cell viability [2]: 110
relative cell viability [3]: 110
relative cell viability [4]: 118
relative cell viability [5]: 110
relative cell viability [6]: 107
relative cell viability [7]: 97.5
relative cell viability [8]: 119

N[C@@H]1CCCCN(c2c(F)cc3c(=O)c(C(=O)O)cn(C4CC4)c3c2Cl)C1 [Besifloxacin HCl]
relative cell viability [1]: 96.9
relative cell viability [2]: 99.1
relative cell viability [3]: 96.7
relative cell viability [4]: 101
relative cell viability [5]: 101
relative cell viability [6]: 99.5
relative cell viability [7]: 98.6
relative cell viability [8]: 102

Cc1ncc(CO)c(CO)c1O [Pyridoxine hydrochloride]
relative cell viability [1]: 102
relative cell viability [2]: 101
relative cell viability [3]: 103
relative cell viability [4]: 109
relative cell viability [5]: 99.7
relative cell viability [6]: 100
relative cell viability [7]: 103
relative cell viability [8]: 114

CCCN(CCC)CCc1cccc2c1CC(=O)N2 [Ropinirole HCl]
relative cell viability [1]: 109
relative cell viability [2]: 117
relative cell viability [3]: 106
relative cell viability [4]: 114
relative cell viability [5]: 107
relative cell viability [6]: 104
relative cell viability [7]: 107
relative cell viability [8]: 110

C[C@]12CC[C@@H]3c4ccc(O)cc4CC[C@H]3[C@@H]1C[C@@H](O)[C@@H]2O [Estriol]
relative cell viability [1]: 101
relative cell viability [2]: 99.3
relative cell viability [3]: 95.4
relative cell viability [4]: 103
relative cell viability [5]: 105
relative cell viability [6]: 101
relative cell viability [7]: 99.8
relative cell viability [8]: 104

CCOc1nc2cccc(C(=O)O)c2n1Cc1ccc(-c2ccccc2-c2noc(=O)[nH]2)cc1 [Azilsartan]
relative cell viability [1]: 104
relative cell viability [2]: 108
relative cell viability [3]: 111
relative cell viability [4]: 115
relative cell viability [5]: 109
relative cell viability [6]: 110
relative cell viability [7]: 114
relative cell viability [8]: 111

CCOC(=O)C1=C[C@@H](OC(CC)CC)[C@H](NC(C)=O)[C@@H](N)C1 [Oseltamivir phosphate]
relative cell viability [1]: 94.9
relative cell viability [2]: 99.4
relative cell viability [3]: 99.5
relative cell viability [4]: 111
relative cell viability [5]: 103
relative cell viability [6]: 101
relative cell viability [7]: 105
relative cell viability [8]: 111

O=S(=O)(O)Oc1ccc(C(c2ccc(OS(=O)(=O)O)cc2)c2ccccn2)cc1 [Sodium Picosulfate]
relative cell viability [1]: 107
relative cell viability [2]: 109
relative cell viability [3]: 108
relative cell viability [4]: 116
relative cell viability [5]: 110
relative cell viability [6]: 111
relative cell viability [7]: 112
relative cell viability [8]: 116

Nc1ccn([C@@H]2O[C@H](CO)[C@@H](O)C2(F)F)c(=O)n1 [Gemcitabine HCl]
relative cell viability [1]: 3.53
relative cell viability [2]: 3.99
relative cell viability [3]: 3.86
relative cell viability [4]: 3.72
relative cell viability [5]: 3.77
relative cell viability [6]: 4.75
relative cell viability [7]: 3.77
relative cell viability [8]: 3.39

O=P(O)(O)C(O)(Cc1cccnc1)P(=O)(O)O [Risedronate sodium]
relative cell viability [1]: 103
relative cell viability [2]: 112
relative cell viability [3]: 107
relative cell viability [4]: 122
relative cell viability [5]: 111
relative cell viability [6]: 107
relative cell viability [7]: 121
relative cell viability [8]: 116

O=C1CCc2ccc(OCCCCN3CCN(c4cccc(Cl)c4Cl)CC3)cc2N1 [Aripiprazole]
relative cell viability [1]: 98.7
relative cell viability [2]: 104
relative cell viability [3]: 97
relative cell viability [4]: 97.8
relative cell viability [5]: 99
relative cell viability [6]: 99.7
relative cell viability [7]: 98.7
relative cell viability [8]: 99.9

CC(C)OC(=O)C(C)(C)Oc1ccc(C(=O)c2ccc(Cl)cc2)cc1 [Fenofibrate]
relative cell viability [1]: 103
relative cell viability [2]: 105
relative cell viability [3]: 108
relative cell viability [4]: 110
relative cell viability [5]: 103
relative cell viability [6]: 97.9
relative cell viability [7]: 97.5
relative cell viability [8]: 112

CC(C)NC[C@H](O)COc1ccc(CCOCC2CC2)cc1 [Levobetaxolol HCl]
relative cell viability [1]: 110
relative cell viability [2]: 102
relative cell viability [3]: 107
relative cell viability [4]: 115
relative cell viability [5]: 105
relative cell viability [6]: 106
relative cell viability [7]: 108
relative cell viability [8]: 115

CCCC(=O)O[C@]1(C(=O)COC(C)=O)CC[C@H]2[C@@H]3C[C@H](F)C4=CC(=O)C=C[C@]4(C)[C@@]3(F)[C@@H](O)C[C@@]21C [Difluprednate]
relative cell viability [1]: 83.3
relative cell viability [2]: 93.3
relative cell viability [3]: 92.2
relative cell viability [4]: 102
relative cell viability [5]: 90.8
relative cell viability [6]: 89
relative cell viability [7]: 94.4
relative cell viability [8]: 102

CCCC(=O)OCOC(=O)C1=C(C)NC(C)=C(C(=O)OC)C1c1cccc(Cl)c1Cl (stereo unspecified) [Cleviprex]
relative cell viability [1]: 106
relative cell viability [2]: 90.5
relative cell viability [3]: 93.1
relative cell viability [4]: 98
relative cell viability [5]: 91.9
relative cell viability [6]: 91.8
relative cell viability [7]: 96.5
relative cell viability [8]: 96.4

CN[C@@H]1[C@H](O)[C@H](NC)[C@H]2O[C@@]3(O)C(=O)C[C@@H](C)O[C@H]3O[C@@H]2[C@H]1O [Spectinomycin  hydrochloride]
relative cell viability [1]: 105
relative cell viability [2]: 102
relative cell viability [3]: 102
relative cell viability [4]: 109
relative cell viability [5]: 107
relative cell viability [6]: 86.5
relative cell viability [7]: 101
relative cell viability [8]: 101
